Test results: PubChem BioAssay (NCI)
Compounds without any hit were thinned out: in the full panel of roughly 83,000, 20% have a hit.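 Testing used 96-well plates and a 48-hour single-concentration exposure. Example: -40 means 40% of the starting cells died.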 The source made the active and inactive calls.

These compounds were tested on SW-620 colon (assay: NCI-60 one-dose screen, 48 h (100 = growth as untreated, 0 = no growth, -100 = all killed)). Conditions: 10 µM unless noted.
Protocol: Growth inhibition of the SW-620 human tumor cell line is measured as a screen for anti-cancer activity. Cells are grown in 96 well plates and exposed to the test compound for 48 hours. Compounds are tested at a single concentration, which is 10^-5 M for most compounds. The reported endpoint is percent growth (GI% or GIPRCNT), where numbers from 0 - 100% represent growth inhibition, and numbers from -100% - 0 represent cell death. For example, a value of 40 represents 60% growth inhibition. A value of 0 means no net growth occurred over the course of the experiment. A value of -40 indicates 40% of cells at the beginning of the experiment died by the end of the experiment. A value of -100 means all cells are dead at the end of the experiment.
NCI-60 Human Tumor Cell Lines Screen was performed using the standard one-dose NCI protocol, which is described in more detail at https://dtp.cancer.gov/discovery_development/nci-60/default.htm.
Compounds with GIPRCNT values below 10 were considered active. Activity score was based on GIPRCNT using the following formula: […]
Score is 0 for GIPRCNT values of 100 or above, 50 for GIPRCNT values of 0, and 100 for GIPRCNT values of -100.

| Structure (SMILES) | growth |
| --- | --- |
| COc1ccc(-c2nc3cc(C)ccc3n2CC(=O)N=Nc2c(O)[nH]c3ccc(Cl)cc23)cc1 | 12.4% (inactive) |
| C=C1CCC2C3(C)COC(c4ccccc4F)OC3CCC2(C)C1CC(O)C1=CCOC1=O (stereo not given) | -6.12% (active) |
| O=C(COc1ccc(NC(=O)Nc2ccc(Cl)cc2)cc1)N/N=C/c1ccccc1 | -75.2% (active) |
| CN1CCN(c2ccc3c(c2)nc(NNC(=O)c2cnccn2)c2cccn23)CC1 | 9.85% (active) |
| COc1ccc(-c2nc(SCC(C)C)nc(NCCc3c[nH]c4ccccc34)c2C#N)cc1 | 72.7% (inactive) |
| O=c1cc(-c2ccccc2)oc2cc(OCCCC[P+](c3ccccc3)(c3ccccc3)c3ccccc3)cc(O)c12 | -81.7% (active) |
| CCOC(=O)C1=C(N)N(c2ccccc2)C2=C(C(=O)CC(C)(C)C2)C1c1ccc(N2CCOCC2)cc1 (stereo not given) | 101% (inactive) |
| S=C(Nc1ccc(OCc2nc3ccccc3[nH]2)cc1)NC1CCCCC1 | 120% (inactive) |
| N#Cc1c(NCc2ccccc2)n[nH]c1Nc1ccccc1 | 62.7% (inactive) |
| c1ccc(-c2csc(Nc3cccc(Nc4nc(-c5ccccc5)cs4)c3)n2)cc1 | 66.2% (inactive) |
| COc1ccc(-c2nnc3ccc(N/N=C/c4ccc(C)cc4)nn23)cc1 | 92.1% (inactive) |
| CCN(CC)c1ccnc(CNCCSC(c2ccccc2)(c2ccccc2)c2ccc(OC)cc2)c1 | -66.6% (active) |
| CCOC(=O)COc1c(OC)c(OC)cc2oc(-c3cccc(C(=O)Nc4ccc(Cl)cc4)c3)cc(=O)c12 | 37.6% (inactive) |
| C=C1CCC2C3(C)COC(c4cccs4)OC3CCC2(C)C1CC(Sc1ccccc1)C1=CCOC1=O (stereo not given) | 80% (inactive) |
| COc1ccc(C(=O)/C=C/c2ccc(Oc3nc(Nc4ccc(F)cc4)nc(N(C)C)n3)c(OC)c2)cc1 | 12.4% (inactive) |
| COc1cc(-c2nc3cc(Cl)c(Cl)cc3[nH]2)ccc1OCc1nnc(-c2cccs2)o1 | 33% (inactive) |
| Cn1cc(-c2nc(N)nnc2-c2c[nH]c3ccc(Br)cc23)c2cccnc21 | 39.9% (inactive) |
| Cn1cc(-c2nc(N)nnc2-c2c[nH]c3ccc(F)cc23)c2cc(Br)cnc21 | 17.2% (inactive) |
| O=C(COc1ccc(NC(=O)Nc2ccccc2)cc1)N=Nc1c(O)[nH]c2ccc([N+](=O)[O-])cc12 | 4.08% (active) |
| CCOC(=O)C1=C(N)N(c2ccccc2)C2=C(C(=O)CC(C)(C)C2)C1c1ccccc1Cl (stereo not given) | 74.6% (inactive) |

| Structure (SMILES) | growth |
| --- | --- |
| COc1ccc(NC(=O)[C@@H](N)Cc2ccccc2)cc1C(=O)Nc1cccc(C2CC(=O)c3c(cc(OC)c(OC)c3OC)O2)c1 (stereo not given in full) | 50.9% (inactive) |
| CC1(C)CC[C@]2(C(=O)O)CC[C@]3(C)C(=CCC4[C@@]5(C)C[C@@H](O)[C@@H]6OC(c7ccc(F)cc7)OC[C@@]6(C)C5CC[C@]43C)C2C1 (stereo not given in full) | 23.7% (inactive) |
| O=C(N=Nc1c(O)[nH]c2ccc(Cl)cc12)c1ccc2nc(-c3ccccc3)[nH]c2c1 | 17.8% (inactive) |
| COc1cc2oc(-c3cccc(C(=O)Nc4ccc(Cl)cc4)c3)cc(=O)c2c(OCC(=O)N[C@@H](Cc2ccccc2)C(=O)O)c1OC | 99.2% (inactive) |
| COc1ccc(-c2ccc(SCC(=O)NCCc3ccc(S(N)(=O)=O)cc3)nn2)cc1 | 103% (inactive) |
| Cc1ccccc1[C@H]1C(C(=O)c2ccc(Cl)cc2)C2(N[C@@H]1c1ccccc1)C(=O)Nc1ccc(Br)cc12 (stereo not given in full) | 13.3% (inactive) |
| S=C(Nc1ccccc1)Nc1ccc(OCc2nc3ccccc3[nH]2)cc1 | 48% (inactive) |
| COc1ccc(/C=C/c2nc3ccccc3c(=O)n2CC(=O)Nc2ccc(Cl)cc2)cc1 | 73.9% (inactive) |
| COc1ccc2c(c1)c(-c1cc3nc(-c4cn(C)c5ncc(Br)cc45)cc(N)n3n1)cn2C | -64.1% (active) |
| CCN1C(=O)/C(=N\N=C(/C)c2ccc3c(c2)Nc2ccccc2S3)c2cc(Cl)ccc21 | 85.9% (inactive) |
| CC(=O)N1CCN(Cc2ccc3c(NNC(=O)c4cnccn4)nc4cc(F)ccc4n23)CC1 | 38.8% (inactive) |
| C#CCOc1cc(N(CC)CC)ccc1C(C(=O)NC(C)(C)C)N(C(=O)C1CCc2cc(F)ccc2O1)c1cc(C)cc(C)c1 (stereo not given) | 36.4% (inactive) |
| Cc1cc2nc3c([nH]c2cc1C)c1ccc(=O)cc1n3CCN(C)C | 22.6% (inactive) |
| COc1ccc(NC(=O)Cn2c(O)c(N=Nc3ccc(S(N)(=O)=O)cc3)c3ccccc32)cc1 | 25.2% (inactive) |
| O=C(N=Nc1c(O)[nH]c2ccc([N+](=O)[O-])cc12)c1ccc2nc(-c3ccccc3)[nH]c2c1 | 83.8% (inactive) |
| CC1(c2cc3cc(Br)ccc3oc2=O)NC(=O)c2c(/C=C/C(=O)OC3CC4CCC3(C)C4(C)C)cccc2N1 (stereo not given) | 89.1% (inactive) |
| COC(=O)C[C@](O)(CCCC(C)(C)O)C(=O)O[C@H]1C(OC)=C[C@@]23CCCN2CCc2cc4c(cc2[C@@H]13)OCO4 | -22.2% (active) |
| COc1ccc(N2N=C(c3ccc4c(c3)OCO4)CC2c2cccc(NC(=O)CCNS(=O)(=O)c3ccc(Cl)cc3)c2)cc1 (stereo not given) | 55.8% (inactive) |
| C=C1CC[C@@H]2[C@]3(C)COC(c4ccco4)O[C@@H]3CC[C@@]2(C)[C@@H]1C/C=C1/C(=O)OCC1OC(C)=O (stereo not given in full) | -8.09% (active) |
| COc1cc2c(c(OC)c1OC)C(=O)CC(c1cccc(NC(=O)c3cccc(NC(=O)[C@H](C)NC(=O)OC(C)(C)C)c3)c1)O2 (stereo not given in full) | 86.9% (inactive) |
